Compound activity (PubChem)
A selection: hits, their analogues and other compounds. The true share with any hit is near 2%.
Jurkat viability = cytotoxicity toward Jurkat cells; Jurkat E6.1 viability, ATP luminescence, 48 h; inhibition, % at 4 µM; actives 1.2% (n = 56,000);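 active means inhibition above the mean inhibition of all tested compounds plus 3 SD, cut at about 28% in these data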
Her2 expr inh = Her2 kinase expression inhibition; P04626; SKBR-3 HER2 protein level, AlphaScreen, 18-24 h; active compounds read low; HER2 level % of control, % at 10 µM; actives 0.69% (n = 65,000); AID 645;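 active means HER2 level under 5% of the carrier-only control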;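 further: 100% = DMSO carrier and 0% = 500 nM PU-H71 HSP90 inhibitor; lower value means stronger loss of Her2 protein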
Target sequence (P04626 whole entry, looked up): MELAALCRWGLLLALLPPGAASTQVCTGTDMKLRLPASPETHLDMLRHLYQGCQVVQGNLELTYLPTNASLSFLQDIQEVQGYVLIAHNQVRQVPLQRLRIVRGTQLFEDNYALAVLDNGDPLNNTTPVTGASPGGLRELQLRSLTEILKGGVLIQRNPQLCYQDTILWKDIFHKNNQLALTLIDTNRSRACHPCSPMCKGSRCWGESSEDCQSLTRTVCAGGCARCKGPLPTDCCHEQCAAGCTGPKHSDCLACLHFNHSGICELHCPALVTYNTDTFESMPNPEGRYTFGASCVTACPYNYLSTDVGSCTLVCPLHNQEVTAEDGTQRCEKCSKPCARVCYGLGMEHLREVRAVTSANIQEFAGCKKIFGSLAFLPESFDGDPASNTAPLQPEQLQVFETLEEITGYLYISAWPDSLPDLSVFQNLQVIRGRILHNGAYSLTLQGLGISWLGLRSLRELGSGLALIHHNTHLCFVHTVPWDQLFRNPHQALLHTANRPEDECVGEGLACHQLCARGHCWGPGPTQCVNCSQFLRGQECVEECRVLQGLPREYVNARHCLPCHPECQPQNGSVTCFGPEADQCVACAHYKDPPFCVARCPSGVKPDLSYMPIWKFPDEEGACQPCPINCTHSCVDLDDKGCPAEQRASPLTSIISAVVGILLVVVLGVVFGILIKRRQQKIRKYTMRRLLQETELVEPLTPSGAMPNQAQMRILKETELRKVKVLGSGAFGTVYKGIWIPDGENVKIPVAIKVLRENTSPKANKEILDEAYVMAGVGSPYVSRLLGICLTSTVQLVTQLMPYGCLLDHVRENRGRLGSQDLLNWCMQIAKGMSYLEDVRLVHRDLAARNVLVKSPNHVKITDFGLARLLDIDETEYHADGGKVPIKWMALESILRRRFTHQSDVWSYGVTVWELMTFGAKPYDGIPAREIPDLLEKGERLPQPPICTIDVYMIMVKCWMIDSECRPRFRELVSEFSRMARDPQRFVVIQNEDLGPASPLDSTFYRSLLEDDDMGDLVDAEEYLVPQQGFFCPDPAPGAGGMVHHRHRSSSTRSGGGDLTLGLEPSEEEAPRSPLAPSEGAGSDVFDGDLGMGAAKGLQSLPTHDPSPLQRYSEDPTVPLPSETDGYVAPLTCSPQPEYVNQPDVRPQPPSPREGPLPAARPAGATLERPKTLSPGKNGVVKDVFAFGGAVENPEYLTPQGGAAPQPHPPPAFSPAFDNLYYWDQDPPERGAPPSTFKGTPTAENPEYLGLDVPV
SKBR3 24h inh = SK-BR-3 proliferation inhibitors | SK-BR-3 viability, CellTiter-Glo ATP luminescence, 24 h; active compounds read low | viability, % at 10 µM | actives 0.47% (n = 41,000) | AID 847;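 active means viability at or below the median of all test compounds minus 3 SD, in both replicates if run twice, cut at about 45% in these data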;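 further: 100% = median untreated cell wells and 0% = median positive control drug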
An asterisk follows results filed as active; . = no result given.

SMILES	Jurkat viability	Her2 expr inh	SKBR3 24h inh
C[C@H]1CCC/C=C/C2C[C@H](O)CC2[C@H](O)/C=C/C(=O)O1 (some centres not stated)	.	94.2	100.0
COc1ccc(C2NCc3ccc4c(c3-n3cccc32)OCO4)cc1O (configuration not stated)	77.9*	84.3	.
COC(=O)CCCNC(=O)CN1CC(c2ccccc2)CC1=O (configuration not stated)	-5.8	97.9	84.1
COc1ccccc1N1CCN(Cc2ccc(Br)s2)CC1	-4.1	98.6	.
Cc1c(C(=O)N2CCC3(CC2)OCCO3)sc2ncnc(N3CCN(c4ccccn4)CC3)c12	-0.7	84.4	38.5*
Nc1c(C(=O)NC2CCCC2)c2nc3ccccc3nc2n1CC1CCCO1 (configuration not stated)	4.3	-28.5*	114.6
CC(C)(C)n1c(O)c(C=Nc2ccc3c(c2)CCC3)c(=O)[nH]c1=O	-1.9	68.9	71.8
C=CCn1c(O)c(C(CC)=NCc2cc(OC)cc(OC)c2)c(=O)[nH]c1=O	7.0	90.7	34.3*
O=C1C2CCCN2C(c2cccnc2)N1c1nccs1 (configuration not stated)	-7.9	104.1	87.2
CCC(=NCc1ccc(F)cc1)c1c(O)n(C)c(=O)n(C)c1=O	24.0	80.3	79.3
CCn1nc(-c2ccccc2)nc2c(=O)n(C)c(=O)nc1-2	27.4	-14.1*	38.0*
O=P(C(c1c[nH]c2ccccc12)N1CCOCC1)(N1CCOCC1)N1CCOCC1 (configuration not stated)	7.7	77.7	93.3
O=C(c1cc2ccccn2n1)N1CCC2(CC1)OCCO2	.	140.7	.
CCOC(=O)N1CCN(C(C)C(=O)c2c[nH]c3ccccc23)CC1 (configuration not stated)	5.0	117.0	81.8
Cc1cc(OCC(=O)Nc2c(C)n(C)n(-c3ccccc3)c2=O)c2c3c(c(=O)oc2c1)CCC3	-1.0	91.8	91.6
Clc1ccc(COC(Cn2ccnc2)c2ccc(Cl)cc2Cl)cc1 (configuration not stated)	.	-15.3*	102.9
O=P(O)(O)C12CC3CC(CC(C3)C1)C2	1.2	99.5	.
O=C(c1ccc2c(c1)ncn2C1CCCCC1)N1CCC2(CC1)OCCO2	54.2*	72.0	82.0
CC(=NCCC1=CCCCC1)c1c(O)[nH]c(=O)[nH]c1=O	-4.8	107.9	96.6
C=CCn1c(O)c(C(CC)=Nc2ccccc2NC(C)=O)c(=O)[nH]c1=O	-15.6	110.7	117.2
Clc1ccc(CSC(Cn2ccnc2)c2ccc(Cl)cc2Cl)cc1 (configuration not stated)	.	82.2	101.4
O=P(OCC(F)(F)C(F)F)(N1CCCCC1)N1CCCCC1	0.6	99.4	98.1
CCCCn1c(O)c(C(CC)=NCc2ccc3c(c2)OCO3)c(=O)[nH]c1=O	7.9	100.6	90.2
Cc1n[nH]c(C)c1CCN	-1.6	107.1	101.5
Nc1c(C(=O)OCC2CCCO2)c2nc3ccccc3nc2n1Cc1cccs1 (configuration not stated)	0.1	45.0	.
SMILES	Jurkat viability	Her2 expr inh	SKBR3 24h inh
C[C@H]1CCC[C@H](O)CCCCCc2cc(O)cc(O)c2C(=O)O1	2.6	-10.4*	.
CN1C(=O)C(Cc2ccc3c(c2)OCO3)C(=O)N(C)C1=O	-1.4	89.5	.
c1cc2n(c1)-c1c(ccc3c1OCO3)CNC2c1ccc2c(c1)OCO2 (configuration not stated)	1.5	62.7	.
C[C@H]1CCC[C@@H](O)CCC/C=C/c2cc(O)cc(O)c2C(=O)O1	.	-14.0*	92.0
O=C(c1sc2ccccc2c1Cl)N1CCC2(CC1)OCCO2	4.3	116.1	91.5
COC(=O)c1cc(C(O)(C(=O)OC)C(F)(F)F)c(/N=C/N(C)C)s1 (configuration not stated)	0.3	144.4	.
Cc1[nH]c2c(C(F)(F)F)cccc2c1CCN	52.6*	56.6	.
CCCCN1C(=O)NC(=O)C2(Cc3c(nc4c(C)cccn4c3=O)N3CCc4ccccc4C32)C1=O (configuration not stated)	3.2	1.2*	121.0
C=CCN(CC=C)Cc1c[nH]c2ccccc12	-2.6	23.4	26.6*
C#CCN1C(=O)C2(C(C#N)=C(N)OC(C)=C2C(=O)OCc2ccccc2)c2ccccc21 (configuration not stated)	-0.6	88.9	116.5
CCCCN1C(=O)NC(=O)C2(Cc3c(nc4ccccn4c3=O)N3CCc4ccccc4C32)C1=O (configuration not stated)	4.4	16.9	85.7
C=CCn1c(O)c(C(CC)=NCCCO)c(=O)[nH]c1=O	-7.3	140.3	44.1*
CN1CSC(=S)N(C)C1	.	56.1	96.2
O/N=C/c1c[nH]c2ccccc12	-6.3	98.5	96.0
